Here are results for 14 compounds from PubChem BioAssay.

The structures appear in SMILES notation. Results filed as inconclusive are left out. Active and inactive are the calls of the source.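 The calls were made as follows, unless noted: active = normalized viability below 100% at a tested concentration; inactive = the rest.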

Experiment [1] can be described thus: growth inhibition of DIPG glioma cells, dose response, cell-based, SU-DIPG-XVII, MIPE5.0, CellTiter-Glo, qHTS (AID 1347060; cut-off not given, nearly all actives have AC50 up to about 26 µM;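 as to AC50: cells exposed to compound for 48 hours before viability readout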). The settings on record: SU-DIPG-XVII viability, CellTiter-Glo ATP luminescence. A general note: ATP-based viability assays read luminescence as a measure of living cells.
A short description of experiment [2]: viability loss in pontine glioma line – cell-based, SU-DIPG-XXV, MIPE5.0, CellTiter-Glo, qHTS, dose response (AID 1347065; cut-off not given, nearly all actives have AC50 up to about 26 µM;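 also: cells exposed to compound for 48 hours before ATP readout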). The settings on record: CellTiter-Glo ATP luminescence.
The nature of experiment [3]: JHH-DIPG-1 glioma cell viability, MIPE5.0 library, CellTiter-Glo luminescence, qHTS (AID 1347067; cut-off not given, nearly all actives have AC50 up to about 26 µM;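 also: cells exposed to compound for 48 hours before readout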). Conditions: JHH-DIPG-1 glioma viability, CellTiter-Glo ATP luminescence.
Experiment [4] in a line: ovarian cancer cell viability with rucaparib, profiling panel, oncology-focused library, rucaparib conditional (AID 1508598). Conditions: patient-derived ovarian cancer cells, CellTiter-Glo viability, 144 h, stronger effect = lower value.
The nature of experiment [5]: SU-DIPG-XXV glioma cell viability, MIPE5.0 library, qHTS (AID 1347068; cut-off not given, nearly all actives have IC50 up to about 30 µM;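 as to IC50: cells exposed to compound for 48 hours before viability readout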).
Experiment [6] in a line: SU-DIPG-VI glioma cell viability, MIPE4.0 library, CellTiter-Glo luminescence, qHTS (AID 1347066; cut-off not given, nearly all actives have AC50 up to about 30 µM;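 also: cells exposed to compound for 48 hours before readout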). The settings on record: CellTiter-Glo ATP luminescence.
Experiment [7] is described as follows: sensitizers of A549 cells to miR-34 induction, primary screen, imaging, A549 dox-inducible miR-34, nuclei and caspase counts (AID 1347080;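 active = compounds whose cell count with miR-34 switched on is under 0.7 times the count with it off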). The settings on record: A549 miR-34 inducible, Hoechst nuclei count, 48 h.
A short description of experiment [8]: survival rescue of mitochondrial mutant cells in low glucose, primary screen, MELAS cybrids, Rieske KO mouse fibroblasts, CellTiter-Glo (AID 1508586;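 active = mean z-score across replicates of 1.96 or higher in either the MELAS or the Rieske mutant cell line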;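 also: z relative to plate mean and SD of compound and empty wells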).
Experiment [9] is described as follows: liver-stage malaria parasite growth inhibition, primary screen, cell-based, HepG2, luciferase luminescence, HepG2 viability (AID 624349; in the data active = parasite load remaining mostly below about 12%, no sharp cut-off; inactive = mostly above about 10%;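 also: 100% = mean of DMSO negative control wells on the same plate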). The settings on record: P. berghei liver stage in HepG2, luciferase luminescence, concentration not given here; parasite load remaining: stronger effect = lower value; viability: measured here: HepG2 viability without parasites.
Where [10] appears, read: stronger effect = lower value, cell number ratio, induced over uninduced.
Setting [11] is: measured here: relative caspase fold change +Dox/-Dox.
Setting [12] is: measured here: total cells with miR-34 induction, stronger effect = lower value.
The mark [13] stands for this setting: measured here: total cells without miR-34 induction.
Setting [14] is: MELAS cybrid survival, CellTiter-Glo 48 h, stronger effect = higher value.
[15] abbreviates: Rieske KO mouse fibroblast survival, CellTiter-Glo 72 h.

For orientation: AC50 means the concentration at which the activity in the assay is half-maximal. As a reminder, the viability is a read-out of living cells in per cent, often relative to untreated cells. For `CC(C)Oc1ccc(C(=O)N[C@H](CNC(=O)CN(C)C)Cc2ccc(-c3cn4cccc([C@H](C)O)c4n3)cc2)cc1Cl`, the half-maximal activity concentration (AC50) in experiment [1] was 0.0525 µM (active); in [2], 0.0295 µM (active). The outcome in experiment [3] was inactive. The viability in experiment [4] (at 0.000305 µM, OCI-C5x cells, with rucaparib 10 µM, 100% = cells with rucaparib alone) was 116% (inactive); in experiment [4] (at 0.000305 µM, OCI-C5x cells, without rucaparib), 118% (inactive); in experiment [4] (at 0.000305 µM, OCI-P5x cells, with rucaparib 20 µM, 100% = cells with rucaparib alone), 118% (inactive); in experiment [4] (at 0.000305 µM, OCI-P5x cells, without rucaparib), 103% (inactive); in [4] (at 0.00122 µM, OCI-C5x cells, with rucaparib 10 µM, 100% = cells with rucaparib alone), 112% (inactive); in [4] (at 0.00122 µM, OCI-C5x cells, without rucaparib) it was 123% (inactive). Besides, the viability is 107% (inactive) in experiment [4] (at 0.00122 µM, OCI-P5x cells, with rucaparib 20 µM, 100% = cells with rucaparib alone); 107% (inactive) in experiment [4] (at 0.00122 µM, OCI-P5x cells, without rucaparib); 117% (inactive) in [4] (at 0.00488 µM, OCI-C5x cells, with rucaparib 10 µM, 100% = cells with rucaparib alone); 115% (inactive) in [4] (at 0.00488 µM, OCI-C5x cells, without rucaparib); 107% (inactive) in experiment [4] (at 0.00488 µM, OCI-P5x cells, with rucaparib 20 µM, 100% = cells with rucaparib alone); 101% (inactive) in experiment [4] (at 0.00488 µM, OCI-P5x cells, without rucaparib). For the same compound, the viability was 69.6% (active) in experiment [4] (at 0.0195 µM, OCI-C5x cells, with rucaparib 10 µM, 100% = cells with rucaparib alone); 73.7% (active) in experiment [4] (at 0.0195 µM, OCI-C5x cells, without rucaparib); 76.4% (active) in experiment [4] (at 0.0195 µM, OCI-P5x cells, with rucaparib 20 µM, 100% = cells with rucaparib alone); 38.4% (active) in experiment [4] (at 0.0195 µM, OCI-P5x cells, without rucaparib); 57.4% (active) in experiment [4] (at 0.0781 µM, OCI-C5x cells, with rucaparib 10 µM, 100% = cells with rucaparib alone); 72.4% (active) in experiment [4] (at 0.0781 µM, OCI-C5x cells, without rucaparib). In addition, the viability in experiment [4] (at 0.0781 µM, OCI-P5x cells, with rucaparib 20 µM, 100% = cells with rucaparib alone) was 66.4% (active); in experiment [4] (at 0.0781 µM, OCI-P5x cells, without rucaparib), 30.8% (active); in experiment [4] (at 0.313 µM, OCI-C5x cells, with rucaparib 10 µM, 100% = cells with rucaparib alone), 57.8% (active); in experiment [4] (at 0.313 µM, OCI-C5x cells, without rucaparib), 65% (active); in [4] (at 0.313 µM, OCI-P5x cells, with rucaparib 20 µM, 100% = cells with rucaparib alone), 62.3% (active); in [4] (at 0.313 µM, OCI-P5x cells, without rucaparib) it was 28.3% (active). The viability in experiment [4] (at 1.25 µM, OCI-C5x cells, with rucaparib 10 µM, 100% = cells with rucaparib alone) was 61.8% (active); in experiment [4] (at 1.25 µM, OCI-C5x cells, without rucaparib), 72.8% (active); in experiment [4] (at 1.25 µM, OCI-P5x cells, with rucaparib 20 µM, 100% = cells with rucaparib alone) it was 62.6% (active); in experiment [4] (at 1.25 µM, OCI-P5x cells, without rucaparib), 26.8% (active); in experiment [4] (at 5 µM, OCI-C5x cells, with rucaparib 10 µM, 100% = cells with rucaparib alone), 79.5% (active); in experiment [4] (at 5 µM, OCI-C5x cells, without rucaparib), 89.6% (active). Also, the viability is 63.4% (active) in experiment [4] (at 5 µM, OCI-P5x cells, with rucaparib 20 µM, 100% = cells with rucaparib alone) and 25.3% (active) in experiment [4] (at 5 µM, OCI-P5x cells, without rucaparib).
Consider `O=C(CCNC(=O)c1ccc(OC(F)(F)F)cc1)N[C@@H]1CCCc2ccccc21`, for which the figures for the AC50 in [1] and in [3] were 20.9 µM (active) and 8.33 µM (active), respectively. The result in experiment [5] was inactive.
What is called IC50 is the point on the concentration scale where inhibition reaches its midpoint. For the compound `CN(C)c1ccc(Nc2nc(N)n(C(=O)c3c(F)cccc3F)n2)cc1`, the AC50 was 8.33 µM (active) in experiment [1] and 5.25 µM (active) in [2]. In experiment [5], the 50% inhibitory concentration (IC50) is 14.8 µM (active).
As for `NC(=O)[C@@H](CCC(F)(F)F)N(Cc1ccc(-c2ncon2)cc1F)S(=O)(=O)c1ccc(Cl)cc1`, the compound was classed as inactive in experiment [1], in experiment [6] and in experiment [3].
As for `COCCN1CCN(Cc2ccc(-c3n[nH]c4c3C(=O)c3c(NC(=O)NN5CCOCC5)cccc3-4)cc2)CC1`, the half-maximal activity concentration (AC50) in experiment [1] is 0.295 µM (active); in [2], 0.235 µM (active). Also, the IC50 in [5] is 0.263 µM (active).
For the compound `N#Cc1cccc(-c2c[nH]c3ncnc(N4CCOCC4)c23)c1`, the result in experiment [1], in experiment [2] and in experiment [5] was inactive.
Consider `C=CC(=O)N1CC(N2CCN(C(=O)CNc3cc(C4(C)CC4)c(Cl)cc3O)CC2)C1`, for which the result in experiment [1], in experiment [2] and in experiment [5] was inactive.
For `Cn1ncc(NC(=O)c2nc(-c3c(F)cccc3F)sc2N)c1N1CC[C@@H](N)[C@H](F)CC1`, the outcome in [1] and in [3] was inactive.
As for `Cc1cc(N2CCOCC2)ccc1Nc1nc(NC2CCCCC2)c2[nH]cnc2n1`, the AC50 in experiment [1] is 2.35 µM (active); in experiment [2] it was 7.42 µM (active); in [3] it was 14.8 µM (active). Further, in experiment [5], the 50% inhibitory concentration (IC50) is 20.9 µM (active). In addition, the values for the fold change in [7] (setting [10]) and in [7] (setting [11]) were 0.907 (inactive) and 0.505, respectively. The figures for the cell count in [7] (setting [12]) and in experiment [7] (setting [13]) were 3720 and 4100, respectively. For the same compound, the z-score in experiment [8] (setting [14]) is -0.538 (inactive); in [8] (setting [15]) it was -2.79.
Turning to `C[C@H](NC(=O)CCC(F)(F)F)C(=O)N[C@@H]1C(=O)N(CCO)c2ncccc2-c2ccccc21`, the compound was called inactive in [1] and in experiment [3].
On to `COc1cc2ncnc(Nc3ccc(O)c(Br)c3)c2cc1OC`, for which the parasite load remaining in experiment [9] was 33.2% (inactive). Besides, the viability in experiment [9] stood at 98.7%. Moreover, the AC50 in experiment [1] was 16.6 µM (active); in [2], 14.8 µM (active); in experiment [3], 13.2 µM (active). In addition, the values for the fold change in [7] (setting [10]) and in [7] (setting [11]) were 0.645 (active) and 0.931, respectively. In addition, the cell count in [7] (setting [12]) was 3410; in [7] (setting [13]), 5290. Further, the z-score in experiment [8] (setting [14]) is -0.521 (inactive); in experiment [8] (setting [15]), -0.0359.
For `Cc1[nH]nc2ncc(C(=O)N3CCC[C@H]3c3ccc(Cl)cc3)cc12`, the compound was classed as inactive in [1], in [2] and in experiment [5].
Turning to `CCNCCS(=O)(=O)NC[C@@]1(c2ccccc2)SC(NC(=O)C(C)(C)C)=NN1C(=O)C(C)(C)C`, the values for the AC50 in experiment [1] and in experiment [2] were 0.00742 µM (active) and 0.00468 µM (active), respectively. Also, the IC50 in experiment [5] is 0.00296 µM (active).
As to `CC(Nc1ncnc2nc[nH]c12)c1cc2cccc(Cl)c2c(=O)n1-c1ccccc1` (configuration not stated), the AC50 in experiment [1] and in experiment [2] was 18.6 µM (active) throughout. Further, the fold change is 0.872 (inactive) in experiment [7] (setting [10]) and 0.835 in [7] (setting [11]). Further, the cell count in experiment [7] (setting [12]) is 6590; in experiment [7] (setting [13]), 7550. Besides, the results for the z-score in [8] (setting [14]) and in [8] (setting [15]) were -0.147 (inactive) and -0.173, respectively.
